From PubChem
Shown are actives, neighbours in structure and some others; about 12% of the full set was active somewhere.
HP1b chromo inh = blocks HP1-beta chromodomain binding to methylated histone tails. P83916. AlphaScreen HP1-beta / biotin-H3K9me3 peptide binding. Potency, µM (top dose mostly 114 µM), without a hit: at the highest dose activity change, negative = inhibition, hits mostly inhibitors. 390,000 compounds, 0.56% hits. AID 540317; also: nearly all actives have a fitted effect of over 70% in size
Target sequence (P83916 whole entry, looked up): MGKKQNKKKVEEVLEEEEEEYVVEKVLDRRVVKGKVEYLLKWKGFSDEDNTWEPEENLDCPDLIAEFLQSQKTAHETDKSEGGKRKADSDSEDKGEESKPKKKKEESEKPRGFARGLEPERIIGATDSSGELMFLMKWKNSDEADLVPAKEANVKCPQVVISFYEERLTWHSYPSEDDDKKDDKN
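AlphaScreen: HP1-beta (50 nM) preformed 30 min with biotin-H3(1-18)K9me3 peptide (50 nM) in PBS pH 7.4, 0.01% Tween-20. Compound added for 30 min at RT, then streptavidin donor/nickel chelate acceptor beads (10 ug/mL) for 30 min.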
Sfp inh = inhibitors of Bacillus subtilis Sfp phosphopantetheinyl transferase. Q9F4F7. Biochemical Sfp PPTase activity, qHTS. Potency, µM, without a hit: largest response in the series, negative = inhibition, most hits filed as inhibitors. 310,000 compounds, 3.5% hits. AID 1490;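 also: the enzyme is Sfp with the accession as filed and its product quenches rhodamine fluorescence; 0% = enzyme reaction without inhibitor and -100% = no enzyme wells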
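Fluorescence-quenching assay with 15 nM Sfp, 5 uM rhodamine-CoA and 12.5 uM BHQ-2-labelled ybbR peptide in pH 7.6 Hepes/MgCl2 buffer. Enzyme was pre-incubated with compound for 15 min at room temperature. Rate was taken from the 30-min fluorescence change (525/598 nm).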
G9a block = blocks human histone lysine methyltransferase G9a; G9a H3K9 monomethylation, AlphaScreen, 2 h; Potency, µM (series often up to 102 µM), inactives show top-dose activity, negative = inhibition, actives largely listed as inhibitors; 350,000 compounds, 8.8% hits; AID 504332; also: % is scaled to controls: 0 for no effect and ±100 for the full control effect; nearly all actives have a fitted effect of over 75% in size
Target sequence (Q96KQ7 913-1193 limits assumed): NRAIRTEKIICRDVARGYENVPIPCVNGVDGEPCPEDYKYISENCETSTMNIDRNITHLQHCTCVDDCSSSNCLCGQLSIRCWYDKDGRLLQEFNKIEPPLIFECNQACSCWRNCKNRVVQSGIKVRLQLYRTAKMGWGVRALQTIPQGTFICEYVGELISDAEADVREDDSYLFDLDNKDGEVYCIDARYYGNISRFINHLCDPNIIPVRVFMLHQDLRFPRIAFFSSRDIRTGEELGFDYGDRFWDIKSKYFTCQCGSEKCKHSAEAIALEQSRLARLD
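G9a (20 nM) preincubated 15 min RT with compounds, then 500 nM biotinylated H3K9 peptide and 20 uM SAM added; 2 h RT reaction. Monomethyl-H3K9 product detected by AlphaScreen with anti-H3K9me1 antibody, streptavidin donor and anti-rabbit IgG acceptor beads.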
BAZ2B block = blocks human BAZ2B | 360,000 compounds, 4.4% hits | AID 504333 | AlphaScreen BAZ2B-H3K14Ac peptide displacement | Potency, µM (doses to about 114 µM), inactives show at the top dose activity change, negative = inhibition, most hits filed as inhibitors | Q9UIF8; also: % is scaled to controls: 0 for no effect and ±100 for the full control effect; nearly all actives have a fitted effect of over 60% in size
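In this displacement format the biotinylated H3(5-23) peptide acetylated at Lys14 serves as ligand at 50 nM, with BAZ2B at 50 nM in PBS pH 7.4 containing 0.01% Tween-20. Donor and acceptor beads are 10 ug/mL final.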
JMJD2A Tudor inh = JMJD2A Tudor domain (human) inhibition; 390,000 compounds, 4.4% hits; Potency, µM (highest dose often 114 µM), for inactives: at the top dose activity change, negative = inhibition, most hits filed as inhibitors; AlphaScreen JMJD2A-Tudor / H3K4me3 peptide binding; AID 504339; also: % is scaled to controls: 0 for no effect and ±100 for the full control effect; nearly all actives have a fitted effect of over 50% in size
L3MBTL1 inh = blocks human L3MBTL1. Q9Y468. AlphaScreen L3MBTL1–H3K9me1 peptide binding. Potency, µM (top dose mostly 57.1 µM), without a hit: top-dose activity, negative = inhibition, most hits filed as inhibitors. 230,000 compounds, 0.66% hits. AID 485360; also: % is scaled to controls: 0 for no effect and ±100 for the full control effect; nearly all actives have a fitted effect of over 60% in size
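Read-out is AlphaScreen signal from streptavidin donor and nickel chelate acceptor beads (10 ug/mL final each) bridging L3MBTL1 (50 nM) and biotinylated K9-monomethylated H3(1-15) peptide (75 nM), after 30 min compound exposure at room temperature.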
Starred values were filed as active, the others as inactive; [ ] = dose if it differs, or a comment. Calls follow the shape of the dose curve; as a rule, active = well fitted curve in the direction sought with a large enough effect; inconclusive = small, poorly fitted or top-dose-only effect, or another doubt; inactive = no such curve, though single readings can be large; an effect the other way counts as inactive or inconclusive. Potency is read from the fitted curve at half-maximal effect.

`COc1cc(NCCCCCCCN)c2ncccc2c1` gave HP1b chromo inh -25%, Sfp inh inconclusive, G9a block -43%[59 µM], BAZ2B block inconclusive, JMJD2A Tudor inh inconclusive and L3MBTL1 inh -4%.
Screening O=C(Cn1c(=O)n(Cc2ccco2)c(=O)c2c3c(sc21)CCCCC3)Nc1ccccc1 returned HP1b chromo inh -29%, Sfp inh -103%, BAZ2B block 50µM*, JMJD2A Tudor inh 32µM* and L3MBTL1 inh inconclusive.
Cc1ccc(C(=O)NCC(=O)OCC(=O)NCCc2ccccc2)s1 was read as HP1b chromo inh -8%, Sfp inh 9%, G9a block -9%, BAZ2B block inconclusive, JMJD2A Tudor inh 50µM* and L3MBTL1 inh inconclusive.
Screening CC(=O)NC(Cc1ccccc1)C(=O)NC(Cc1ccccc1)C(=O)O (stereo unspecified) returned HP1b chromo inh 41%, Sfp inh 7%, G9a block inconclusive, BAZ2B block -14% and JMJD2A Tudor inh 0%.
Screening Cc1ccc(Cl)cc1N1CCN(S(=O)(=O)c2c(C)[nH]c(=O)[nH]c2=O)CC1 returned HP1b chromo inh 30%, Sfp inh 9%, G9a block 44%[12.7 µM], BAZ2B block 4%, JMJD2A Tudor inh -9% and L3MBTL1 inh -1%.
`O=C(CNC(=O)c1cccs1)Nc1ccncc1` gave HP1b chromo inh 7%, G9a block -43%, BAZ2B block -1%, JMJD2A Tudor inh -22% and L3MBTL1 inh 6%.
For COc1cc(NC(=O)NNC(=O)c2cc3occc3n2C)cc(OC)c1OC the results were HP1b chromo inh 10%, Sfp inh 14%, G9a block inconclusive, BAZ2B block inconclusive and JMJD2A Tudor inh -26%.
COc1ccc(NC(=S)NCCCCCC(=O)C[N+](=O)[O-])cc1 was read as HP1b chromo inh inconclusive, Sfp inh -34%, G9a block 22µM*, BAZ2B block inconclusive and JMJD2A Tudor inh -31%.
Screening CCCCN(C(=O)C1CC(=O)N(c2ccc(C)cc2)C1)c1c(N)n(CCC)c(=O)[nH]c1=O (stereo unspecified) returned HP1b chromo inh 25%, G9a block 45µM*, BAZ2B block 10%, JMJD2A Tudor inh -12% and L3MBTL1 inh -16%.
Screening Clc1ccccc1-c1nn2c(-c3ccccn3)nnc2s1 returned HP1b chromo inh inconclusive, Sfp inh 5%, G9a block inconclusive, BAZ2B block 79µM*, JMJD2A Tudor inh inconclusive and L3MBTL1 inh -1%.
COc1ccccc1N1CCN(C(=O)c2cc3c(C)nc4ccccc4c3o2)CC1 was read as HP1b chromo inh 24%, Sfp inh -12%, G9a block 50µM*, BAZ2B block inconclusive and JMJD2A Tudor inh -33%.
Screening CN1C(=O)/C(=C/c2ccccc2OCc2ccc(C(=O)O)cc2)NC1=S returned HP1b chromo inh 22%, Sfp inh 13%, G9a block inconclusive, BAZ2B block inconclusive, JMJD2A Tudor inh inconclusive and L3MBTL1 inh -7%.
`COc1ccc(CNC(=O)c2cn(-c3cccc(OC)c3)c(=O)c3ccccc23)cc1` gave HP1b chromo inh 35%, G9a block inconclusive, BAZ2B block 5% and JMJD2A Tudor inh 2%.
Screening C=CCn1c(C)cc(-c2csc(NC(=O)CCc3nc4ccccc4c(=O)[nH]3)n2)c1C returned HP1b chromo inh -2%, G9a block 32µM*, BAZ2B block inconclusive, JMJD2A Tudor inh -26% and L3MBTL1 inh -9%.
O=C(CN1c2cccc3cccc(c23)S1(=O)=O)Nc1ccc(S(=O)(=O)N2CCOCC2)cc1 was read as HP1b chromo inh 2%, Sfp inh inconclusive, G9a block 7.9µM*, BAZ2B block -39%, JMJD2A Tudor inh -25% and L3MBTL1 inh -20%.
Screening CCOc1ccc(S(=O)(=O)N/N=C2/CCCC(=O)C2)cc1 returned HP1b chromo inh 26%, Sfp inh -7%, G9a block 10µM*, BAZ2B block 1%, JMJD2A Tudor inh -26% and L3MBTL1 inh 12%.
`COC(=O)c1ccccc1NC(=O)CSc1[nH]c(=O)cc(C)c1C#N` gave HP1b chromo inh 21%, Sfp inh 20%, G9a block -6%, BAZ2B block -17%, JMJD2A Tudor inh -20% and L3MBTL1 inh 5%.
Screening CNC(=O)[C@H](C)[C@H]1C[C@]1(C)[C@H](NC(=O)OCc1ccccc1)c1ccccc1 returned Sfp inh 16%.
`Cc1cccc(NC(=O)CN2CCC(NC(=O)C3CCCCC3)CC2)c1C` gave HP1b chromo inh 27%, Sfp inh 27%, G9a block 27%[59 µM], BAZ2B block 6%, JMJD2A Tudor inh -1% and L3MBTL1 inh 1%.
For S=C(NCCCc1cnc[nH]1)NCCCN(CCc1ccc(Cl)cc1)c1ccc(Br)cn1 the results were HP1b chromo inh inconclusive and JMJD2A Tudor inh 45µM*.
N#CNC(=Nc1ccc(Cl)cc1)Oc1ccccc1 was read as HP1b chromo inh 27%, Sfp inh 2%, BAZ2B block -4% and JMJD2A Tudor inh 11%.
Screening COc1ccc(-c2nnc3sc(C4CCCCC4)nn23)cc1OC returned HP1b chromo inh 7%, Sfp inh 0%, G9a block inconclusive, BAZ2B block -5% and JMJD2A Tudor inh -11%.
Cc1cccc(N2C(=O)C(O)=C(C(=O)c3cccs3)C2c2cccc(Oc3ccccc3)c2)n1 (stereo unspecified) was read as HP1b chromo inh 19%, Sfp inh -3%, G9a block 50µM*, BAZ2B block inconclusive, JMJD2A Tudor inh -33% and L3MBTL1 inh inconclusive.
Cc1cc(C)cc(-n2cc[nH]c2=S)c1 was read as HP1b chromo inh -4%, Sfp inh 16%, G9a block 0.79µM*, BAZ2B block -26%, JMJD2A Tudor inh 7.9µM* and L3MBTL1 inh inconclusive.
`N=c1c2c(ncn1Cc1ccco1)Oc1cc(O)ccc1C2c1ccccc1` (stereo unspecified) gave HP1b chromo inh 42%, Sfp inh -20%, BAZ2B block -21%, JMJD2A Tudor inh -16% and L3MBTL1 inh -3%.
`O=C(NC(Cc1ccccc1)C(=O)NC(Cc1ccccc1)C(=O)O)c1ccccc1` (stereo unspecified) gave HP1b chromo inh 12%, Sfp inh -4%, G9a block 28µM*, BAZ2B block inconclusive, JMJD2A Tudor inh -5%[57.1 µM] and L3MBTL1 inh 1%.
Screening FC(F)Oc1ccc(NC(=S)NCc2ccccc2)cc1 returned HP1b chromo inh 27%, Sfp inh 11%, G9a block 40%[59 µM], BAZ2B block 0%, JMJD2A Tudor inh 0% and L3MBTL1 inh 12%.
